PubChem BioAssay (NCATS)
Results filed as inconclusive are left out. Activity calls are given as the source filed them. Calls come from the whole dose curve.

Assay: VSVG counterscreen qHTS to identify inhibitors of SARS-CoV-2 cell entry (AID 1645847); note: nearly all actives have a fitted effect of over 65% in size
Conditions: VSV-G pseudotyped particle entry, luciferase; series mostly up to 57.2 µM
Text: Assay Provider: Wei Zheng, Ph.D.
National Center for Advancing Translational Sciences, National Institute of Health, Rockville, MD.
SARS-CoV-2 spike protein, within the viral envelope, mediates viral attachment and infection of host cells. The SARS-CoV-2 spike protein specifically binds to the host receptor ACE2 (Angiotensin-converting enzyme 2). This interaction promotes endocytosis of the viral particle, additional events lead to viral-host cell membrane fusion and release of the viral contents, allowing viral replication.
While SARS-CoV-2 requires BSL-3 facilities for live virus work, pseudotyped partices (PP) that incorporate SARS-CoV-2 spike proteins without replication elements could facilitate studies on viral entry mechanisms in a BSL-2 setting. This PP cell entry assay could also enable screening of small molecule compound libraries in BSL-2 setting to identify inhibitors of SARS-CoV-2 cell entry.
SEQUENCE No. (e.g., 1, 2, 3, etc.); […] (e.g., Cells, Incubation, Reagent, etc.); VALUE and DESCRIPTION.
1. Cells. Seed 1500 HEK293-ACE2 cells (Expi293F with stable expression of human ACE2) in 2 microL/well media (DMEM, 10% FBS, 1x L-glutamine, 1x Pen/Strep, 1 ug/ml puromycin) in white 1536-well assay plates (Greiner #782073).
2. Incubation. Incubate at 37 degrees C with 5% CO2 overnight (~16 h).
3. Compound. Dispense 23 nL/well compounds in DMSO via pin transfer.
4. Incubation. Incubate for 1 h at 37C 5% CO2.
5. Reagent. Dispense 2 microL/well of vesicular stomatitis virus G glycoprotein (VSV-G) pseudotyped particles (PP). [a] PPs are produced with murine leukemia virus pseudo-typing.
6. Centrifugation. […]
7. Incubation. Incubate at for 48 h at 37C 5% CO2
8. Centrifugation. Remove supernatant with gentle centrifugation using a Blue Washer (BlueCat Bio).
9. Reagent. Dispense 4 microL/well of Bright-Glo Luciferase detection reagent (Promega #E2620).
10. Incubation. Incubate for 5 min at room temperature.
11. Detection. Read luminescence signal (ViewLux plate reader, PerkinElmer). Data was normalized with wells containing VSV-G PP as 100%, and wells containing bald PP (no fusion protein) as 0%.
Potency is the fitted concentration of half-maximal effect.

| SMILES | Potency |
| --- | --- |
| C[C@]12C=CC(=O)C=C1CC[C@@H]1[C@@H]2[C@@H](O)C[C@@]2(C)[C@H]1CC[C@]2(O)C(=O)CO | 13.6 µM (active) |
| Oc1ccc(Cl)c2cccnc12 | 3.04 µM (active) |
| Cc1nc2ccc(CN(C)c3ccc(C(=O)N[C@@H](CCC(=O)O)C(=O)O)s3)cc2c(=O)[nH]1 | 0.304 µM (active) |
| Cc1cc(NS(=O)(=O)c2ccc(N)cc2)nc(C)n1 | inactive |
| CCOc1ccc2nc3cc(N)ccc3c(N)c2c1 | 21.5 µM (active) |
| C[n+]1c2cc(N)ccc2cc2ccc(N)cc21 (tested in a mixture with another compound) | 4.29 µM (active) |
| CC(C)OC(=O)OCOP(=O)(CO[C@H](C)Cn1cnc2c(N)ncnc21)OCOC(=O)OC(C)C | 0.0192 µM (active) |
| CCCCCCNC(=O)n1cc(F)c(=O)[nH]c1=O | 5.41 µM (active) |
| Nc1nc2[nH]cc(CCc3ccc(C(=O)N[C@@H](CCC(=O)O)C(=O)O)cc3)c2c(=O)[nH]1 | 1.71 µM (active) |
| O=C1CN(/N=C/c2ccc([N+](=O)[O-])o2)C(=O)N1 | 1.92 µM (active) |
| COc1cccc2c1C(=O)c1c(O)c3c(c(O)c1C2=O)C[C@@](O)(C(=O)CO)C[C@@H]3O[C@H]1C[C@H](N)[C@@H](O)[C@H](C)O1 | 0.0961 µM (active) |
| Cc1c(C)c2c(c(C)c1O)CCC(C)(COc1ccc(CC3SC(=O)NC3=O)cc1)O2 (stereo unspecified) | 24.1 µM (active) |
| Cc1cc2c(cc1CC(=O)c1sccc1S(=O)(=O)Nc1onc(C)c1Cl)OCO2 | inactive |
| Cc1ccc(Nc2nccc(N(C)c3ccc4c(C)n(C)nc4c3)n2)cc1S(N)(=O)=O | 12.1 µM (active) |
| COc1cccc2c1C(=O)c1c(O)c3c(c(O)c1C2=O)C[C@@](O)(C(=O)CO)CC3OC1CC(N2CCOC(OC)C2)C(O)C(C)O1 (stereo partly specified) | 0.0482 µM (active) |
| CC(C)c1cccc(C(C)C)c1O | inactive |
| CCN(CC)C(C)CN1c2ccccc2Sc2ccccc21 (stereo unspecified) | 0.341 µM (active) |
| CC(C)=CCC/C(C)=C/CC/C(C)=C/CCC(=O)OC/C=C(\C)CCC=C(C)C | 1.08 µM (active) |
| COC(=O)C1=C(C)NC(C)=C(C(=O)OCC(C)=O)C1c1ccccc1[N+](=O)[O-] (stereo unspecified) | 8.57 µM (active) |
| Nc1ccn([C@@H]2O[C@H](CO)[C@@H](O)C2O)c(=O)n1 (stereo partly specified) | 4.82 µM (active) |
| CN1C(C(=O)Nc2ccccn2)=C(O)c2ccccc2S1(=O)=O | 21.5 µM (active) |
